Results on 40 sequences are retold here after the supplement of paper PMC6555819.

One test has as its system RARa homodimer (NR concentration 270 nM). Description: PBM binding z-score (relative to random genomic background probes); higher = stronger binding; sequences stand for … in GC…GCGATTGACAGCGTAGAATGAAGG
Put shortly: (§1)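 Ligand-free nuclear receptor dimers were bound for 1 h to custom Agilent 4×180K protein-binding microarrays. Detection used antibodies against each partner (one per run). Binding z-scores rest on regression-normalized fluorescence, with random background probes as the reference.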
The sequence GATACAGGGTCAGCTAGAGTCCAGAGTATGGAAA had a PBM binding z-score of 0.0956.
Sequence AGGATGAGGTTAAGATCAGGGAAACAGAATACAT yielded a PBM binding z-score of 1.63.
The same measure, in the same setting: the figure for CCGAGTAGGTTATGGGGCATTCGGGCAACGGTGA is -0.149; for TCATAAAGGTAAACAGGTGAAAGTCCGTAAGTTA it is 1.6.
Still for that read-out and setting: the same measure for ACAGACAGGGGAGTGAAGGTAACTCAGCTGGACG: 0.313; for CATACAGGGTCAGCTAGGCGAGAGTAGGGACGGC: 0.266.
On the same count and under the same terms, the figure for GCGACTGGGGCAAATCAGGTTACCATAAGGTTGG is -0.444; for ACTAGCAGGCCAAGTTTGGTTCACTCAAACAAAG it is -0.755; for CCTAGTTTGTCAAGGTCACACACGCTATAGGTAC it is 2.66.
CCTACTGGGCCAAAAGTCATTGATTCCAATGCTC showed a PBM binding z-score of 0.25.
As for TCTAGTTGGGCAAAGGTCACACACTCGAAATGCG, the PBM binding z-score was found to be 2.44.
TCTCGGAGGACACGAAGCTCAGAGCTTTCCAGAG displayed a PBM binding z-score of -0.988.
Still for that read-out and setting: the same measure for ATCTCTAGGTAACCAAGTTCAATGAATGCCGAAC: 1.18; for ACTATTAGTTGACTTAGTGCAACCGATACGACGC: 0.689.
CTCGACAGGTCGTGCTCAGGTGAGTATACCAAAC came in with a PBM binding z-score of -0.81.
As for TCTTGTAAATCAGCAGGTTAAGAAAGCTGGCCAA, the PBM binding z-score turned out to be 0.26.
Sequence CCGACTGGGGCAGAAAGGTTAACATACCATCCGG had a PBM binding z-score of 0.0538.
Still for that read-out and setting: the same measure for CCTACTGGGCCATTCAGAGGTCTTTGATCATATG: -0.345.
In turn, CCTCGGAGGACCACAGGAGGTCAGAGCTGCCAGA returned a PBM binding z-score of 0.245.
With ATCTCTAGGTAAAGAGAGTTCAGTGAATGCAAAT, the PBM binding z-score is 0.685.
The same measure, in the same setting: the same measure for TCTTGGAGATCAACAGGAGGTTAAGAAAGATCGA: -0.417.
Turning to CCTCGGAGGAAAGAAGGTCAGAGCTGTCCGCTTT, the PBM binding z-score is 0.0336.
Sequence CCTCGGAGGACATAAGGTCAGAGCTGTCCGCTTT yielded a PBM binding z-score of 0.792.
Regarding CGTCAAAGTTCAAGGTAAGGTAACAGAAAGCAGC, the PBM binding z-score was determined as 1.28.
On the same count and under the same terms, the figure for TTACCAAGGTGAAGGTCGTTGTTCCCTCTGTAGA is -0.318; for CAGCCTAGGTCAGGGCCAGTTTAGGAGGAACGTT it is -0.133; for ATGTCTAGGTAACAAGTTCAGTGAAAGAGAGGAC it is 0.818.
GGAACGAGGGAATTCGAGTTGATAGCATGGCGAT showed a PBM binding z-score of -0.411.
On the same count and under the same terms, the figure for CCTCGGAGGACAACAGGCGGTCAGAGCTGCCAGA is -0.034; for CCTCGCAGGACAGAAGGTCAGAGCTGTCCGCTTT it is -0.425.
Regarding GCTATTAGTTGAAAGGGCAAGCGAATGATTCTCG, the PBM binding z-score came to 0.795.
On the same count and under the same terms, the figure for CCTAGCAGGCCAGGGTCACTCAAGCATTTCGCTT is -0.537; for CGTCCTAGGTCAATGCTAGGTCAGTGAAAGCATT it is -0.0967; for CCTACAGGGTCAGCTAGGCCAGAGTAGGGACGGC it is -0.295.
With TGAATGAGGTTATAAGATCATGGAACGTTGCAAA, the PBM binding z-score was -0.439.
The same measure, in the same setting: the same measure for CCTTACGGGTCAAGGTTATAGCACGGGTGGTACG: 0.705.
In turn, ACAGACATGTGAGTGAAGGTAACTCAGCTGGACG showed a PBM binding z-score of -0.221.
TCTTGTAGATCAACAGGAAGTTAAGAAAGATCGA: the PBM binding z-score is 0.174.
On the same count and under the same terms, the figure for TCACGGAGGACACGAAGGTCAGAGCTTTCCAGAG is 0.266.
Still for that read-out and setting: the figure for GCTAGTTGGTCAGTAAAAGGTTACACACCGGTCG is 0.524.

The next test has as its system RARb:RXRa (NR concentration 270 nM, RXRa partner concentration 90 nM). The test is described as above. Summed up:
as §1
Sequence GATACAGGGTCAGCTAGAGTCCAGAGTATGGAAA had a PBM binding z-score of 3.84.
AGGATGAGGTTAAGATCAGGGAAACAGAATACAT displayed a PBM binding z-score of 2.1.
The same measure, in the same setting: the figure for CCGAGTAGGTTATGGGGCATTCGGGCAACGGTGA is 1.1; for TCATAAAGGTAAACAGGTGAAAGTCCGTAAGTTA it is 1.65; for ACAGACAGGGGAGTGAAGGTAACTCAGCTGGACG it is 0.21.
Consider CATACAGGGTCAGCTAGGCGAGAGTAGGGACGGC, for which the PBM binding z-score was determined as 4.04.
The sequence GCGACTGGGGCAAATCAGGTTACCATAAGGTTGG had a PBM binding z-score of 1.14.
ACTAGCAGGCCAAGTTTGGTTCACTCAAACAAAG came in with a PBM binding z-score of 0.54.
For CCTAGTTTGTCAAGGTCACACACGCTATAGGTAC, the PBM binding z-score was found to be 4.18.
On to CCTACTGGGCCAAAAGTCATTGATTCCAATGCTC, for which the PBM binding z-score was 0.447.
Take TCTAGTTGGGCAAAGGTCACACACTCGAAATGCG: the PBM binding z-score was 5.1.
The same measure, in the same setting: the figure for TCTCGGAGGACACGAAGCTCAGAGCTTTCCAGAG is 1.24.
The same measure, in the same setting: the figure for ATCTCTAGGTAACCAAGTTCAATGAATGCCGAAC is 1.43.
For ACTATTAGTTGACTTAGTGCAACCGATACGACGC, the PBM binding z-score was found to be 0.309.
On to CTCGACAGGTCGTGCTCAGGTGAGTATACCAAAC, for which the PBM binding z-score was determined as 1.42.
Regarding TCTTGTAAATCAGCAGGTTAAGAAAGCTGGCCAA, the PBM binding z-score is 0.224.
Same read-out and setting: the figure for CCGACTGGGGCAGAAAGGTTAACATACCATCCGG is 1.98; for CCTACTGGGCCATTCAGAGGTCTTTGATCATATG it is 0.306; for CCTCGGAGGACCACAGGAGGTCAGAGCTGCCAGA it is 2.18.
In the case of ATCTCTAGGTAAAGAGAGTTCAGTGAATGCAAAT, the PBM binding z-score was 1.16.
As to TCTTGGAGATCAACAGGAGGTTAAGAAAGATCGA, the PBM binding z-score was found to be 0.374.
As to CCTCGGAGGAAAGAAGGTCAGAGCTGTCCGCTTT, the PBM binding z-score amounted to 2.27.
Consider CCTCGGAGGACATAAGGTCAGAGCTGTCCGCTTT, for which the PBM binding z-score was 3.4.
Consider CGTCAAAGTTCAAGGTAAGGTAACAGAAAGCAGC, for which the PBM binding z-score was 5.22.
In turn, TTACCAAGGTGAAGGTCGTTGTTCCCTCTGTAGA registered a PBM binding z-score of 2.4.
In turn, CAGCCTAGGTCAGGGCCAGTTTAGGAGGAACGTT yielded a PBM binding z-score of 3.41.
In turn, ATGTCTAGGTAACAAGTTCAGTGAAAGAGAGGAC displayed a PBM binding z-score of 1.56.
GGAACGAGGGAATTCGAGTTGATAGCATGGCGAT came in with a PBM binding z-score of -0.688.
CCTCGGAGGACAACAGGCGGTCAGAGCTGCCAGA gave a PBM binding z-score of 1.61.
Still for that read-out and setting: the figure for CCTCGCAGGACAGAAGGTCAGAGCTGTCCGCTTT is 2.81; for GCTATTAGTTGAAAGGGCAAGCGAATGATTCTCG it is 1.94.
CCTAGCAGGCCAGGGTCACTCAAGCATTTCGCTT had a PBM binding z-score of 2.73.
CGTCCTAGGTCAATGCTAGGTCAGTGAAAGCATT had a PBM binding z-score of 4.06.
Sequence CCTACAGGGTCAGCTAGGCCAGAGTAGGGACGGC displayed a PBM binding z-score of 4.03.
Still for that read-out and setting: the same measure for TGAATGAGGTTATAAGATCATGGAACGTTGCAAA: 1.13; for CCTTACGGGTCAAGGTTATAGCACGGGTGGTACG: 4.13.
The sequence ACAGACATGTGAGTGAAGGTAACTCAGCTGGACG registered a PBM binding z-score of -0.157.
Same read-out and setting: the same measure for TCTTGTAGATCAACAGGAAGTTAAGAAAGATCGA: -0.318; for TCACGGAGGACACGAAGGTCAGAGCTTTCCAGAG: 3.44.
With GCTAGTTGGTCAGTAAAAGGTTACACACCGGTCG, the PBM binding z-score was found to be 2.
